Results filed as inconclusive are left out. Calls of active or inactive are those of the source. Unless noted, calls follow the shape of the dose curve; as a rule, active = well fitted curve in either direction with a large enough effect (not every such curve was filed as active); inconclusive = small, poorly fitted or top-dose-only effect, or another doubt; inactive = flat fitted curve, though single readings scatter.
What was measured:
[1] = AP1 Signaling Pathway (AID 357); conditions: ME-180 AP-1-bla reporter, EGF-induced, beta-lactamase ratio, 5 h; at 7.69 µM (top of the series) unless noted;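 also: ME-180 reporter cells stimulated with EGF at its EC50 level; % is scaled to controls: 0 for no effect and ±100 for the full control effect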
In short: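 First, ME-180 AP-1-bla cells were cultured overnight at 37 °C in low-serum Opti-MEM. Next, titrated compounds with EC50 EGF were incubated 5 hours. Finally, CCF4 was added for 2.5 hours and the 460/530 nm ratio recorded.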

[2] = NFAT Signaling Pathway (AID 444); conditions: Jurkat NFAT-bla M1, carbachol, beta-lactamase ratio, 5 h; at 7.69 µM (top of the series) unless noted;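 also: carbachol stimulus at about its EC50 of 1 µM final; % is scaled to controls: 0 for no effect and ±100 for the full control effect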
In short: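 Jurkat cells with NFAT-driven β-lactamase reporter and co-expressed M1 receptor, stimulated with carbachol (final 1 uM, ~EC50), compound titration, 5 h at 37 °C. CCF4 loaded 1 h at RT; 460/530 nm ratio gave %activity and AC50.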

[3] = Stat Signaling Pathway (AID 446); conditions: ME-180 SIE beta-lactamase reporter, IL-6 stimulated, 5 h; at 7.69 µM (top of the series) unless noted;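 also: ME-180 cervical cancer cells given 40 pM IL-6 alongside compound; SIE-controlled beta-lactamase reporter measured as 460/530 nm FRET emission ratio; % is scaled to controls: 0 for no effect and ±100 for the full control effect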
In short: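 Reporter line: ME-180 cervical carcinoma, SIE-beta-lactamase. Treatment: compound with 40 pM IL-6, 5 hrs, 37 C, in low-serum OPTI-MEM with 10 mM HEPES pH 7.3. Detection: 460/530 nm fluorescence.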

[4] = molecular target: Glucocorticoid receptor (Homo sapiens) (UniProt P04150); test: GR-GFP Redistribution (AID 450;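 active = compounds whose dose series gives a full or clear partial fitted curve of increased nuclear translocation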; also: potency is read from the fitted curve at half-maximal effect); conditions: U2OS GR-GFP nuclear translocation, laser cytometry, 2 h
Glucocorticoid receptor (Homo sapiens), sequence (P04150 whole entry, looked up, the tested form may be a part): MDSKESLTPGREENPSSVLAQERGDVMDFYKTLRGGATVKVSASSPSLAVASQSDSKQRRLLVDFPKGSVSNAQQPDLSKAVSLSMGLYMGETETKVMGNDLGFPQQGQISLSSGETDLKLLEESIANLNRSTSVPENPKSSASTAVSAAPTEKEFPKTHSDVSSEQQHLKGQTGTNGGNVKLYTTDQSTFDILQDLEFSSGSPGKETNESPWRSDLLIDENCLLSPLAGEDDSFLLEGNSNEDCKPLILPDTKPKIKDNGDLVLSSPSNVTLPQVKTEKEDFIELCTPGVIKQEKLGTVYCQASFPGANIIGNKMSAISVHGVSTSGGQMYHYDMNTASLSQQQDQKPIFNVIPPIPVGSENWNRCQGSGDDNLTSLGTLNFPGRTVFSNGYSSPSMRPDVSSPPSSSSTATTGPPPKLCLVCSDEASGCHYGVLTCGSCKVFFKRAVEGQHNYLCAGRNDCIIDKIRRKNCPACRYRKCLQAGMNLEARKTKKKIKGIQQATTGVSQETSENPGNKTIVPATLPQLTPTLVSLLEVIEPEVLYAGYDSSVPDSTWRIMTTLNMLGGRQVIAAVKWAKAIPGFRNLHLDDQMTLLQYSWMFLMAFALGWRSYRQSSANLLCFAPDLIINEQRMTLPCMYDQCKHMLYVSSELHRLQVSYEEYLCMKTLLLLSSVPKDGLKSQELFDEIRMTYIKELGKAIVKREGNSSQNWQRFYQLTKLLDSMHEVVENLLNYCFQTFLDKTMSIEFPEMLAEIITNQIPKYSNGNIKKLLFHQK

[5] = molecular target: Glucocorticoid receptor (Homo sapiens) (UniProt P04150); test: GR-EFC Redistribution (AID 451; calls by dose curve; also: potency is read from the fitted curve at half-maximal effect); conditions: CHO-K1 GR-EFC translocation, beta-gal luminescence, 2 h
In short: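 CHO-K1 cells expressing nuclear EA and GR-ED fragments of b-gal; compounds titrated up to 46 uM final, 2 h at 37 C. GR nuclear translocation read as complemented b-gal luminescence after 1 h RT detection.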

[6] = molecular target: Mitogen-activated protein kinase 10 (Mus musculus) (UniProt Q61831); test: JNK3 AlphaScreen Assay (AID 530);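 also: kinase came from lysate of stimulated human HepG2 cells; signal reports phosphorylation of biotinylated GST-cJun 1-79 at Ser73 with 10 µM ATP; % is scaled to controls: 0 for no effect and ±100 for the full control effect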
In short: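 qHTS format: compounds tested as titrations against IL-1beta/TNF-alpha-activated HepG2 lysate JNK3 with biotin-GST-cJun substrate and 10 uM ATP at room temperature. Loss of anti-phospho-cJun AlphaScreen signal indicates inhibition.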

[7] = molecular target: 3',5'-cyclic-AMP phosphodiesterase 4B (Homo sapiens) (UniProt Q07343); test: qHTS Assay for Inhibitors of PDE-IV (AID 607; active = well fitted activation curve with a large enough effect in the main read-out, with a control signal flat, not every such curve was filed as active; also: % of control where 0% means no effect)
3',5'-cyclic-AMP phosphodiesterase 4B (Homo sapiens), sequence (Q07343 whole entry, looked up): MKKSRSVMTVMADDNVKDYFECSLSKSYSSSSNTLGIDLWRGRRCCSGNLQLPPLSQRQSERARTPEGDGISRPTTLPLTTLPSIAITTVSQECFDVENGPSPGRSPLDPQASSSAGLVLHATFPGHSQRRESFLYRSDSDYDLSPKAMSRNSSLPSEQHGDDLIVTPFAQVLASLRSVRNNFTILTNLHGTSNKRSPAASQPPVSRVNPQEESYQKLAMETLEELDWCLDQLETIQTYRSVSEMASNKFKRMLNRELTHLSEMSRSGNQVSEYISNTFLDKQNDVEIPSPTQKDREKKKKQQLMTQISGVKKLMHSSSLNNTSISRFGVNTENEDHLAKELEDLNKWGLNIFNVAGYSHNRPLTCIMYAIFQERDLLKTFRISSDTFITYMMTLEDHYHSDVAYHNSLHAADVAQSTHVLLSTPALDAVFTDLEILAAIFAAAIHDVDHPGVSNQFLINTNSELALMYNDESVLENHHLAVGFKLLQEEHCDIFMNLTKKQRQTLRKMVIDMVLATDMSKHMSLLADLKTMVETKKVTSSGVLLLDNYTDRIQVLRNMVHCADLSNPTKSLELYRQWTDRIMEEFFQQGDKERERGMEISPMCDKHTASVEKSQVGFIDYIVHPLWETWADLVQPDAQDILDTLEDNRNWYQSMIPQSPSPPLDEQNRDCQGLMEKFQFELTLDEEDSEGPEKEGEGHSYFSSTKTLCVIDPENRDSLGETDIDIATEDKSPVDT
In short: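 Cell-based read-out of cAMP via a modified cyclic nucleotide-gated channel and membrane potential dye (535/590 nm) in HEK293 cells expressing PDE4 endogenously. Compounds tested up to 22.9 uM final; 100 uM RO 20-1724 reference.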

[8] = Confirmatory qHTS for small molecule stabilizers of the endoplasmic reticulum resident proteome: Secreted ER Calcium Modulated Protein (SERCaMP) assay (AID 1508628; active = well fitted curve in the direction sought with a large enough effect; an effect the other way counts as inactive or inconclusive; also: nearly all actives have a fitted effect of over 40% in size; also: potency is read from the fitted curve at half-maximal effect)
In short: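 We seeded SH-SY5Y-GLuc-SERCaMP cells, added compounds (three concentrations in the primary run, eleven up to 76.6 uM in confirmation), incubated 16 h, depleted ER calcium with thapsigargin, and read luciferase 4 h later.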

[9] = molecular target: Lysosomal acid glucosylceramidase (Homo sapiens) (UniProt P04062); test: Glucocerebrosidase-p2 (AID 348; in the data active = potency below about 10 µM; also: potency is read from the fitted curve at half-maximal effect); conditions: purified GBA, blue fluorogenic substrate, 40 min
Lysosomal acid glucosylceramidase (Homo sapiens), sequence (P04062 whole entry, looked up): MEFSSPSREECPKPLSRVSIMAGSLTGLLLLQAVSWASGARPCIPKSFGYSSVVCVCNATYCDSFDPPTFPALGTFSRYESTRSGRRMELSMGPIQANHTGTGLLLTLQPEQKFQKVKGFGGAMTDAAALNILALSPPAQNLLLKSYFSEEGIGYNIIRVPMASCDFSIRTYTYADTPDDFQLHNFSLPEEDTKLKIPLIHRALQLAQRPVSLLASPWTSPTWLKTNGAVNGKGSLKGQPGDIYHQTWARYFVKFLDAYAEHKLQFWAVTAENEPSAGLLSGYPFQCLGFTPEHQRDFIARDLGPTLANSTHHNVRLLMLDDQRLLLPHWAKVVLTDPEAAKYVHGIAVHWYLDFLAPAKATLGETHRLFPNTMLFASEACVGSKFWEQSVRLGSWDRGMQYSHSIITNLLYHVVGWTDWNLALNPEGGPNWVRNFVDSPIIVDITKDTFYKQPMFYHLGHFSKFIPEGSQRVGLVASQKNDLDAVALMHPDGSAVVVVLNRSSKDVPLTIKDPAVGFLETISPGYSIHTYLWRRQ
In short: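 Compounds titrated from 0.6 nM upwards against 0.2 nM enzyme in pH 5.9 citric acid/KH2PO4, taurocholate, tween-20; blue fluorogenic substrate 80 uM, 40 min room temperature, stopped and read Ex 365/Em 440 for AC50.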

[10] = molecular target: Cytochrome P450 1A2 (Homo sapiens) (UniProt P05177); test: p450-cyp1a2 (AID 410; calls by dose curve; also: potency is read from the fitted curve at half-maximal effect)
Cytochrome P450 1A2 (Homo sapiens), sequence (P05177 whole entry, looked up): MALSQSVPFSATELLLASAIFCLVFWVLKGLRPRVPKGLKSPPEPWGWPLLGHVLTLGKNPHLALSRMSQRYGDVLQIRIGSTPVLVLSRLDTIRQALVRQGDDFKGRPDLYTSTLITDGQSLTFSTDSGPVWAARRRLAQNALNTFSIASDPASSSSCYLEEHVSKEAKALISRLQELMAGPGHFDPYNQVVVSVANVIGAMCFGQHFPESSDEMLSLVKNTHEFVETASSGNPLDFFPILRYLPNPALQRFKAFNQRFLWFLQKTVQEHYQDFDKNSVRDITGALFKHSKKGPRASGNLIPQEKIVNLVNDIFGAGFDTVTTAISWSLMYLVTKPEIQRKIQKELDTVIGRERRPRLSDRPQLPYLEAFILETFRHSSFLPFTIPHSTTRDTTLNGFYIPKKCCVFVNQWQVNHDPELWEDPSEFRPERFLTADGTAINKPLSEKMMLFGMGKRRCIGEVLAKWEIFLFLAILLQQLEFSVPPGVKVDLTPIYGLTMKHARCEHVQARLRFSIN
In short: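 Inhibition was calculated relative to 57 uM furafylline (full inhibition). The reaction used human CYP1A2 at 20nM with Luciferin-ME at its Km, 100uM, driven by an NADPH-regenerating system for 60 min at room temperature.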

[11] = molecular target: Cytochrome P450 3A4 (Homo sapiens) (UniProt P08684); test: qHTS Assay for Inhibitors and Substrates of Cytochrome P450 3A4 (AID 884; active = well fitted curve in the direction sought with a large enough effect; an effect the other way counts as inactive or inconclusive; also: potency is read from the fitted curve at half-maximal effect; nearly all actives have a fitted effect of over 50% in size)
Cytochrome P450 3A4 (Homo sapiens), sequence (P08684 whole entry, looked up): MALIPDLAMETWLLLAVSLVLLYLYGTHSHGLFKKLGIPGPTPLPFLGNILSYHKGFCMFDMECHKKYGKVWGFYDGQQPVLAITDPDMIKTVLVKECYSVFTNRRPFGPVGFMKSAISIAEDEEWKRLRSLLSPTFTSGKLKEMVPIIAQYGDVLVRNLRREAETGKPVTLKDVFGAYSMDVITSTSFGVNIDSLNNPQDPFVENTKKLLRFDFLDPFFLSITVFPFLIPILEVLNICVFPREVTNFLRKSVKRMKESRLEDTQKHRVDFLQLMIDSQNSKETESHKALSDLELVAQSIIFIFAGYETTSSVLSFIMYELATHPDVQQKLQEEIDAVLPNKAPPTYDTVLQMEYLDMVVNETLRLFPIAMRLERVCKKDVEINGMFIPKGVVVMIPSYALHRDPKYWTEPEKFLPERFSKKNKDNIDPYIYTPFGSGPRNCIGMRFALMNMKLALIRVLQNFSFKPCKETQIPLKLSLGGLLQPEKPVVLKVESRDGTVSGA
In short: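 20 nM human CYP3A4 with 25 uM Luciferin-PPXE (at KM) in 200 mM KPO4, preincubated 10 min with compound; NADPH regeneration started a 60 min RT reaction. Luciferin detected by luminescence, normalized to 57 uM ketoconazole as full inhibition.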

[12] = molecular target: Cytochrome P450 3A4 (Homo sapiens) (UniProt P08684); test: qHTS Assay for Activators of Cytochrome P450 3A4 (AID 885; active = well fitted curve in the direction sought with a large enough effect; an effect the other way counts as inactive or inconclusive; also: nearly all actives have a fitted effect of over 65% in size)
In short: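 Signal was normalized against complete inhibition by 57 uM ketoconazole. The reaction used 20nM CYP3A4 with 25uM Luciferin-PPXE, 10-min compound preincubation and a 60-min NADPH-supported step at RT.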

[13] = Confirmation and Secondary Assay for Modulators of Hemoglobin Beta Chain Splicing at IVS2 654 locus (AID 910; active = well fitted curve in the direction sought with a large enough effect; an effect the other way counts as inactive or inconclusive;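 also: HeLa cells stably carrying EGFP split by mutant beta-globin IVS2-654 intron; % of control where 0% means no effect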)
In short: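 HeLa cells stably expressing EGFP interrupted by β-globin IVS2-654 intron, seeded overnight in Opti-MEM/2% FCS, then treated 2 days at 37 °C. Restored splicing read as total peak GFP intensity per well by laser scanning cytometry (488 nm excitation, 500–520 nm emission); 500 nM antisense PNA as control.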

[14] = qHTS Assay for Lipid Storage Modulators (AID 1519; calls by dose curve); conditions: Drosophila S3 cells, BODIPY lipid droplet/cell ratio, laser cytometry, cells loaded with oleic acid; for activity change, negative = inhibition: at 57.5 µM (top of the series)
In short: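 Cells seeded at 5,000 per well were treated with compounds over a concentration series and loaded with oleic acid (400 uM, as added). Lipid droplet fluorescence (488 nm excitation, 500-530 nm channel) was read by laser-scanning cytometry and normalized to 20 uM Triacsin C.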

[15] = molecular target: Ubiquitin carboxyl-terminal hydrolase 1 (Homo sapiens) (UniProt O94782); test: Inhibitors of USP1/UAF1: Pilot qHTS (AID 504865; active = well fitted curve in the direction sought with a large enough effect; an effect the other way counts as inactive or inconclusive;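 also: rhodamine fluorescence freed from ubiquitin-rhodamine substrate followed over time; top concentration of the series differs between compounds; % is scaled to controls: 0 for no effect and ±100 for the full control effect; nearly all actives have a fitted effect of over 35% in size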)
Ubiquitin carboxyl-terminal hydrolase 1 (Homo sapiens), sequence (O94782 whole entry, looked up): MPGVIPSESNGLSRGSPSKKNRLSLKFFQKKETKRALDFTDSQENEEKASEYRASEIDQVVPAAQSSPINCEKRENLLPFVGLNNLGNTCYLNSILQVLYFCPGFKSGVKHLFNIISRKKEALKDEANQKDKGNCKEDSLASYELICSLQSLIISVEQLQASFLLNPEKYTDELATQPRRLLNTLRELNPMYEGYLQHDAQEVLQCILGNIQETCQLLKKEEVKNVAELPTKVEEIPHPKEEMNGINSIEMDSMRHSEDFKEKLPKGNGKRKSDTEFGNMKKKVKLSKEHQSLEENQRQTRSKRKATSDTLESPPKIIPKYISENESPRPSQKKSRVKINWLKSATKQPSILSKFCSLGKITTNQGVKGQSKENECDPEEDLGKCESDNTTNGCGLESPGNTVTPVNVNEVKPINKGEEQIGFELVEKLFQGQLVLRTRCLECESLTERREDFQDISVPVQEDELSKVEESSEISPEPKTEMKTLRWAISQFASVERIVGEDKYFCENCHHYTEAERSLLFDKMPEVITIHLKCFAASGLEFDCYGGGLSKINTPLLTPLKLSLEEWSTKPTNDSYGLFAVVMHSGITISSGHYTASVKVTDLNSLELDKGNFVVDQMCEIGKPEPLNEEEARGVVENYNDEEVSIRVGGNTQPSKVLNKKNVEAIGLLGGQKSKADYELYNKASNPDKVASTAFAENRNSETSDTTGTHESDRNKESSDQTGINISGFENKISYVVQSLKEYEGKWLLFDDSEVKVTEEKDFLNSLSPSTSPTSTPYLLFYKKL
In short: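 In 50mM HEPES pH 7.8 containing 0.5mM EDTA, 1mM TCEP, 0.1 mg/ml BSA and 0.01% Tween-20, 1nM USP1/UAF1 is exposed to compound for 15 min, then Ub-Rho (150nM final) is added and fluorescence is read over time.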

[16] = molecular target: Dual specificity protein kinase CLK4 (Homo sapiens) (UniProt Q9HAZ1); test: qHTS Assay for Inhibitors of CDC-like Kinase 4 (Kinase-Glo Assay) (AID 1770; active = well fitted curve in the direction sought with a large enough effect; an effect the other way counts as inactive or inconclusive; also: potency is read from the fitted curve at half-maximal effect; nearly all actives have a fitted effect of over 65% in size)
Dual specificity protein kinase CLK4 (Homo sapiens), sequence (Q9HAZ1 whole entry, looked up): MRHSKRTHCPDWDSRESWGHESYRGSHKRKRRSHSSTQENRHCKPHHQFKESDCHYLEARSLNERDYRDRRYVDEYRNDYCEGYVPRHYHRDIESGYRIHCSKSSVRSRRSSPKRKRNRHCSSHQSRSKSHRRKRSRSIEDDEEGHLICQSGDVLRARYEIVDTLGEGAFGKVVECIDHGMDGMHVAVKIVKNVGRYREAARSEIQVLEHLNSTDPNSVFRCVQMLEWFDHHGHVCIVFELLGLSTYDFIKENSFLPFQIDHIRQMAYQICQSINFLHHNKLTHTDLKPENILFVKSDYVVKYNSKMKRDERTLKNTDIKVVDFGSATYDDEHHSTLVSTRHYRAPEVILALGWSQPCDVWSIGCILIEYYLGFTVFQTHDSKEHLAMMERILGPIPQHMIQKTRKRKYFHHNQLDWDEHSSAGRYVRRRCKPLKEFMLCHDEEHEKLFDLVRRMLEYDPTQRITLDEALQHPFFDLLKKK
In short: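 Substrate mix (RS peptide 100 uM, ATP 1 uM) dispensed, compound pinned in, then Clk4 added to 25 nM final. Incubated 4.5 h at RT; Kinase-Glo reagent added, luminescence read after 5 min.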

[17] = measured here: cell count channel max response
[18] = measured here: lipid channel max response

SMILES	activity change, negative = inhibition [1]	activity change, negative = inhibition [2]	activity, negative = inhibition [3]	Potency [4]	Potency [5]	outcome [6]	Potency [7]	Potency [8]	Potency [9]	Potency [10]	Potency [11]	Potency [12]	outcome [13]	activity change, negative = inhibition [14]	max response [14, 17]	max response [14, 18]	Potency [15]	Potency [16]
COc1cccc(Cn2c(=O)c(C)nc3cnc(N4CCNCC4)nc32)c1	4.85% (inactive)	-10.9% (inactive)	-3.45% (inactive)	> 9.22 µM (inactive)	> 46 µM (inactive)	inactive	inactive	35.5 µM (active)										
COCCn1c(=O)c(-c2ccc(Cl)cc2)nc2cnc(OC)nc21	5.96% (inactive)		-10.9% (inactive)	> 9.22 µM (inactive)	> 46 µM (inactive)	inactive	inactive	inactive	> 11.4 µM (inactive)	0.398 µM (active)	7.94 µM (active)	inactive						
FC(F)(F)c1ccccc1-c1nc(N2CCNCC2)c2ccccc2n1	6.77% (inactive)		11.2% (inactive)	> 46 µM (inactive)	> 46 µM (inactive)	inactive	inactive	20 µM (active)	> 11.4 µM (inactive)	10 µM (active)			inactive	7.02% (inactive)	13.7%	21.9%	inactive	
O=c1c(CCc2ccccc2)nc2cnc(N3CCNCC3)nc2n1Cc1ccc(F)cc1	-10.5% (inactive)		16.5% (inactive)	> 9.22 µM (inactive)	> 46 µM (inactive)			inactive		10 µM (active)				2.57% (inactive)	12.8%	11.7%		
N#Cc1cccc(-c2nc(N3CCNCC3)c3ccccc3n2)c1	5.75% (inactive)	10.9% (inactive)	11.7% (inactive)	> 46 µM (inactive)	> 46 µM (inactive)	inactive	inactive	11.2 µM (active)	> 11.4 µM (inactive)	2.51 µM (active)		inactive	inactive	6.61% (inactive)	6.46%	11.8%	inactive	
COc1cccc(-c2nc(N3CCN(C)CC3)c3ccccc3n2)c1	11.5% (inactive)	12.1% (inactive)	-2.04% (inactive)	> 46 µM (inactive)	> 46 µM (inactive)	inactive		20 µM (active)	> 11.4 µM (inactive)									28.2 µM (active)
Cc1ccc(P(=O)(CSC(=N)N)c2ccc(C)cc2)cc1								inactive										
